From PubChem BioAssay
Active and inactive are the calls of the source.

What was measured:
[1] = tested on: Plasmodium falciparum Sir2 (PF13_0152, Sir2A); test: pfSir2 binders on small-molecule microarrays, primary screen, biochemical, small-molecule microarray, 635 nm fluorescence (AID 1098); details: small-molecule microarray binding, fluorescence 635 nm; higher = more signal;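 note: score merges spot fluorescence intensity with its signal-to-noise ratio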
[2] = small-molecule microarray binders of probe aDKK1, primary screen, biochemical, biotinylated probe, 635/667 nm fluorescence (AID 1099); details: higher = more signal;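 note: score merges 667nm spot fluorescence with signal to noise across triplicate slides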
[3] = small-molecule microarray binders of probe aCHRDL2, primary screen, biochemical, biotinylated probe, 635/667 nm fluorescence (AID 1100); details: higher = more signal
[4] = splicing luciferase reporter signal modulators, primary screen, spliceosome inhibition project, cell-based, HEK293, splice +/- reporter (AID 1101); details: luminescence, 24 h, higher = more signal, called active from +8 up or from −8 down;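 note: HEK293 cells carrying a splicing-competent luciferase reporter gene; test concentration not given here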
[5] = biological target: Fibroblast growth factor 10 (Homo sapiens) (UniProt O15520); test: FGF10 binders on small-molecule microarrays, primary screen, biochemical, small-molecule microarray, 635 nm fluorescence (AID 1102); details: FGF10 binding, fluorescence 635 nm, higher = more signal
Chain of Fibroblast growth factor 10 (Homo sapiens) (O15520 whole entry, looked up): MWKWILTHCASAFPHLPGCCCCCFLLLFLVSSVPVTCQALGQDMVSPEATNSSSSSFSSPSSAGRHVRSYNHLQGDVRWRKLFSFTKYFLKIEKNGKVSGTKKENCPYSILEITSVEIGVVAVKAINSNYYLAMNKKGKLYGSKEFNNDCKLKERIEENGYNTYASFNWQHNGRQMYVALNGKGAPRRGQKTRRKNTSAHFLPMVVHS

[6] = tested on: glycogen synthase kinase-3 (GSK3A per assay name; protocol says GSK3B); test: GSK3 binders on small-molecule microarrays, primary screen, biochemical, small-molecule microarray, 635 nm fluorescence, GSK3A (AID 1103); details: small-molecule microarray binding, fluorescence 635 nm; higher = more signal; note: the record names both GSK3A and GSK3B
[7] = biological target: Epidermal growth factor receptor (Homo sapiens) (UniProt P00533); test: EGFR binders on small-molecule microarrays, primary screen, biochemical, small-molecule microarray, 635 nm fluorescence (AID 1104); details: EGFR binding, higher = more signal;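 note: score merges 667 nm emission intensity with spot signal to noise over triplicate slides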
Chain of Epidermal growth factor receptor (Homo sapiens) (P00533 whole entry, looked up): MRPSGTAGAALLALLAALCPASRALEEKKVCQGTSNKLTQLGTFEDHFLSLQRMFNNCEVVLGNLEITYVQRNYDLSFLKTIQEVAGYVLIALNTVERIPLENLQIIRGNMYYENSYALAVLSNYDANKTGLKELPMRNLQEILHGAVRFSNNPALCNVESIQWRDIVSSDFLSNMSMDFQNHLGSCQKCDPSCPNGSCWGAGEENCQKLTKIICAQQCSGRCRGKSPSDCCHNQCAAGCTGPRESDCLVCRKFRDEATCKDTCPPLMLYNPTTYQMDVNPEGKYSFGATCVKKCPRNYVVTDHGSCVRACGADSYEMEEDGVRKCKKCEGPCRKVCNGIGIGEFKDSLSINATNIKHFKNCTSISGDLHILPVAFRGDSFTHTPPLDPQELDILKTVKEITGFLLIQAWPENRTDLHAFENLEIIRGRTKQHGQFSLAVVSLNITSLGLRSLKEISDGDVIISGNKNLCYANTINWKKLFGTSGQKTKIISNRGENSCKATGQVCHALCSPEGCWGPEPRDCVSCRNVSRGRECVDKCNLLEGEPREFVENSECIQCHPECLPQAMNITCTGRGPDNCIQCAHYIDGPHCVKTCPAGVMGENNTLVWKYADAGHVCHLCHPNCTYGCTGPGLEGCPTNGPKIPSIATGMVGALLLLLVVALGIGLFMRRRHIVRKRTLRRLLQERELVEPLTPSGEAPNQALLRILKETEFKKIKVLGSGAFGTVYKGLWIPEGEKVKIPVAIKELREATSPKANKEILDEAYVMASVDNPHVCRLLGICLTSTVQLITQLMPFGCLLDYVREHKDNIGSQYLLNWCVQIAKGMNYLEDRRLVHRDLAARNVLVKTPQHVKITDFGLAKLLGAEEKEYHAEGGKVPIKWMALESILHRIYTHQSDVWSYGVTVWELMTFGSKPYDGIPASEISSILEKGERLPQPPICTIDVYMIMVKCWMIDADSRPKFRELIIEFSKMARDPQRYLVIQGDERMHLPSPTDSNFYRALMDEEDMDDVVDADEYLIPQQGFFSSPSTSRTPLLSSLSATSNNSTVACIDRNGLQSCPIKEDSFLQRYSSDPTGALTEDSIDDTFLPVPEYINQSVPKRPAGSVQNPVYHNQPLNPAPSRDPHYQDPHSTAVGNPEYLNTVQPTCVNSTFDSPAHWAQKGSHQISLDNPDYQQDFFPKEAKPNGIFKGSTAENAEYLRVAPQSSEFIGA

[8] = biological target: Follistatin-related protein 3 (Homo sapiens) (UniProt O95633); test: FSTL3 binders on small-molecule microarrays, primary screen, biochemical, small-molecule microarray, 635 nm fluorescence (AID 1105); details: FSTL3 binding, higher = more signal;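 note: score merges emission near 667 nm and signal to noise per printed spot across three slides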
Chain of Follistatin-related protein 3 (Homo sapiens) (O95633 whole entry, looked up): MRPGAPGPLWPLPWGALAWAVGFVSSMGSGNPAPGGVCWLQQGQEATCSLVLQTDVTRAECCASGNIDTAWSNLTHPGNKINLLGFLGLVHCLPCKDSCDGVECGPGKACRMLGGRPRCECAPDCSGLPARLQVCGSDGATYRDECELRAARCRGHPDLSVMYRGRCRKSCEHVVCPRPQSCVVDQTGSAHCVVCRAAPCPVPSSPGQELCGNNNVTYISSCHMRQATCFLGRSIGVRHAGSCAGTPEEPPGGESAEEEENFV

[9] = biological target: Dickkopf-related protein 1 (Homo sapiens) (UniProt O94907); test: DKK1 binders on small-molecule microarrays, primary screen, biochemical, small-molecule microarray, 635 nm fluorescence scan (AID 1106); details: DKK1 binding, higher = more signal;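 note: score merges emission near 667 nm with signal to noise over three replicate slides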
Chain of Dickkopf-related protein 1 (Homo sapiens) (O94907 whole entry, looked up): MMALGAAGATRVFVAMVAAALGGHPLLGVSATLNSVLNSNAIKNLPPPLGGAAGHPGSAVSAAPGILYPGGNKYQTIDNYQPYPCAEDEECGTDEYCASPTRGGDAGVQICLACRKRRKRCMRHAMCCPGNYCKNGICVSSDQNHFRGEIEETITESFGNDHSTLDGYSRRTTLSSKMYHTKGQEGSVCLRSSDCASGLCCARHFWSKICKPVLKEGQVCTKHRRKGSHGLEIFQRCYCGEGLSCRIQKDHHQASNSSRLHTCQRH

[10] = tested on: Inhibin beta A chain (activin A); test: INHBA (activin A) binders on microarrays, primary screen, biochemical, small-molecule microarray, 635 nm fluorescence scan (AID 1107); details: small-molecule microarray binding, higher = more signal;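 note: mouse activin A protein probed at 4.33 µg/mL on printed slides; score merges bound-protein fluorescence near 667 nm with spot signal-to-noise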
[11] = tested on: Human papillomavirus type 1a protein E7 (residues 44-93); test: HPV1a E7 fragment binders on microarrays, primary screen, biochemical, small-molecule microarray, residues 44-93, 635 nm fluorescence (AID 1108); details: small-molecule microarray binding, fluorescence 635 nm; higher = more signal;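 note: E7 fragment applied at 1 µg/mL in TBST for 1 h at 4 C; score combines spot fluorescence with its signal to noise ratio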
[12] = modulators of HCV replicon luciferase signal, primary screen, HCV replication inhibitor project, Huh7 cells, luciferase reporter (AID 1109); details: 48 h, higher = more signal;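 note: huh7 hepatoma cells harbouring a luciferase neomycin HCV replicon reporter; luciferase luminescence as measure of HCV replicon replication; test concentration not given here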
[13] = biological target: Left-right determination factor 2 (Homo sapiens) (UniProt O00292); test: LEFTY2 binders on small-molecule microarrays, primary screen, biochemical, small-molecule microarray, 635 nm fluorescence scan (AID 1110); details: LEFTY2 binding, higher = more signal
Chain of Left-right determination factor 2 (Homo sapiens) (O00292 whole entry, looked up): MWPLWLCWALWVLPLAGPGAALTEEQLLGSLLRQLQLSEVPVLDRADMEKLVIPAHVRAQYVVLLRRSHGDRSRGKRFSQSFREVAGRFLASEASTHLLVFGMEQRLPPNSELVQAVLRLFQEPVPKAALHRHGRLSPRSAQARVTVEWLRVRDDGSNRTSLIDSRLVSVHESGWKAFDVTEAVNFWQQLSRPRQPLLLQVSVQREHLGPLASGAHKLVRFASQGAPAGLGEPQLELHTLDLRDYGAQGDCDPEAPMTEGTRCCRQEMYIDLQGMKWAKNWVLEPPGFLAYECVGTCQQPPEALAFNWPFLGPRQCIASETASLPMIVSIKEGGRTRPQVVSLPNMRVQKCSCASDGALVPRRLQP

[14] = biological target: Calmodulin-1 (Homo sapiens) (UniProt P0DP23); test: CALM1 binders on microarrays, EGTA buffer, profiling panel, biochemical, small-molecule microarray, Cy5-labelled CALM1 (AID 1111); details: Cy5-CALM1 binding fluorescence, higher = more signal;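 note: labelled calmodulin applied in Tris saline Tween buffer holding calcium plus EGTA and DTT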
[15] = biological target: Calmodulin-1 (Homo sapiens) (UniProt P0DP23); test: calcium-bound CALM1 binders on microarrays, profiling panel, artefact control for SMM control-protein annotation, biochemical, small-molecule microarray, Cy5-labelled CALM1, plus calcium (AID 1112); details: Cy5-CALM1 binding fluorescence, higher = more signal;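 note: score merges spot fluorescence with signal to noise from triplicate slides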
[16] = small-molecule microarray binders of probe aWnt5a, primary screen, biochemical, biotinylated probe, 635/667 nm fluorescence (AID 1113); details: higher = more signal;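 note: score merges 667 nm fluorescence intensity with signal-to-noise per printed feature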
[17] = small-molecule microarray binders of probe aShh, primary screen, biochemical, biotinylated probe, 635/667 nm fluorescence (AID 1114); details: higher = more signal;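 note: probe is biotin-labelled aShh protein from a stem cell growth factor screen; measures binding of labelled protein to compounds printed on the slide; score merges feature fluorescence at 667 nm with signal-to-noise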
[18] = small-molecule microarray binders of probe aNog, primary screen, biochemical, biotinylated probe, 635/667 nm fluorescence (AID 1115); details: higher = more signal;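 note: probe is biotinylated aNog protein used at 0.15 µg/mL for 1 h at 4 C; z-score combines 667 nm fluorescence of each spot with its signal to noise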
[19] = biological target: Torsin-1A-interacting protein 1 (Homo sapiens) (UniProt Q5JTV8); test: LAP1 binders from COS7 cell lysate, primary screen, small-molecule microarray, 635/667 nm fluorescence (AID 1116); details: COS7-hLAP1 lysate binding, 635 nm fluorescence, higher = more signal
Chain of Torsin-1A-interacting protein 1 (Homo sapiens) (Q5JTV8 whole entry, looked up): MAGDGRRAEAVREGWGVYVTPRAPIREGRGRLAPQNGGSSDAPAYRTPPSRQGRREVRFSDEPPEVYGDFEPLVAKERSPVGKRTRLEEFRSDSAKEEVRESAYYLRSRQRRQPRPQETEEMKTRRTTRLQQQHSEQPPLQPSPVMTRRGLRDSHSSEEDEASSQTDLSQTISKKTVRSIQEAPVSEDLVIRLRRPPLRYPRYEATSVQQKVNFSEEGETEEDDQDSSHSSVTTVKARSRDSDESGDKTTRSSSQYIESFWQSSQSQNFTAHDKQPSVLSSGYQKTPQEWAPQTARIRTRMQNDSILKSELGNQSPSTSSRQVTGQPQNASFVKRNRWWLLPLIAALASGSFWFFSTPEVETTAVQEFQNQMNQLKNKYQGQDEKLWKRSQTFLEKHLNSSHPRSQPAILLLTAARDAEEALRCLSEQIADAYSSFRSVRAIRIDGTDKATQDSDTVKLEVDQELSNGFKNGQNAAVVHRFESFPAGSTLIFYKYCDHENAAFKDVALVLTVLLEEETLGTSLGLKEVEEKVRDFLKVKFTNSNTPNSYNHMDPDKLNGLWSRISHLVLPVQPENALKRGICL

[20] = biological target: Alpha-bungarotoxin (Bungarus multicinctus) (UniProt P60615); test: alpha-bungarotoxin binders on microarray, profiling panel, artefact control for SMM control protein annotation, biochemical, small-molecule microarray, Alexa647 label, 635/667 nm fluorescence (AID 1117); details: alpha-BTX-A647 binding fluorescence, higher = more signal
Chain of Alpha-bungarotoxin (Bungarus multicinctus) (P60615 whole entry, looked up): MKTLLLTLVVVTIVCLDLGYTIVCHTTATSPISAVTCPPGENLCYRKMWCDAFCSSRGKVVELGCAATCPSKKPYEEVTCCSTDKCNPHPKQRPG

| Structure (SMILES) | composite z-score [1] | composite z-score [2] | composite z-score [3] | z-score [4] | composite z-score [5] | composite z-score [6] | composite z-score [7] | composite z-score [8] | composite z-score [9] | composite z-score [10] | composite z-score [11] | z-score [12] | composite z-score [13] | composite z-score [14] | composite z-score [15] | composite z-score [16] | composite z-score [17] | composite z-score [18] | composite z-score [19] | composite z-score [20] |
| --- | --- | --- | --- | --- | --- | --- | --- | --- | --- | --- | --- | --- | --- | --- | --- | --- | --- | --- | --- | --- |
| COC(=O)C(CC#Cc1ccc2c(c1)[C@]1(C(=O)N2)[C@H](c2ccc(OCCO)cc2)N2[C@H](c3ccccc3)[C@H](c3ccccc3)OC(=O)[C@H]2[C@@H]1C(=O)O)C(=O)OC | 1.78 | 1.18 | 0.931 | -0.609 (inactive) | 0.809 | 1.03 | 0.194 | 0.808 | 0.119 | 0.765 | 0.324 | -0.442 | 0.431 | 1.23 | 0.707 | 0.0438 | 0.446 | 0.812 | 2.1 | 1.83 |
| C=CCC(OC(C)=O)[C@@H]1[C@@H](N(Cc2cc3ccccc3o2)C(=O)Cc2ccc(OC)cc2)c2cc(OCCCO)ccc2N1C(=O)c1ccc(-c2ccccc2)cc1 (stereo not given in full) | -0.297 | 0.068 | 0.63 | -0.354 (inactive) | -0.185 | -0.158 | -0.426 | -0.272 | -0.45 | 1.34 | 0.0962 | -0.71 | -0.214 | -0.365 | 0.468 | -0.0767 | -0.147 | -0.23 | -0.113 | 0.0856 |
| [N-]=[N+]=Nc1ccccc1[C@H]1OC(c2ccc(OCCCO)cc2)=N[C@@]1(Cc1ccccc1)C(=O)NCc1ccccc1 | 0.427 | 0.243 | 0.712 | -1.72 (inactive) | 0.776 | 1.12 | -0.0565 | 0.643 | 0.865 | 0.774 | 1.4 | -3.14 | 0.364 | 0.503 | -0.171 | -0.0492 | 0.0723 | -0.261 | 0.832 | 0.421 |
| CC(C)=CCCC(C)=CC(O)C1C=CC2C(=O)N(c3ccccc3)C(=O)C2N1Nc1ccc([N+](=O)[O-])cc1 (stereo not given) | 1.29 | -0.0499 | 0.77 | 0.644 (inactive) | 0.74 | 1.34 | 0.0387 | 0.996 | -0.4 | 0.387 | 1.42 | -0.135 | -0.183 | 1.78 | 0.512 | -0.0194 | 0.0952 | 1.71 | 1.08 | 0.972 |
| CC1CC/C=C\[C@H]2OC34C=CCN(Cc5ccccc5)C(=O)[C@H]3N(CCO)C(=O)[C@@H]4C2C(=O)O1 (stereo not given in full) | 1.59 | -0.0038 | 0.681 | 0.229 (inactive) | 0.237 | -0.252 | -1.11 | -1.07 | -0.798 | 1.23 | 0.442 | -0.0892 | -0.51 | -0.556 | 0.0116 | 0.0597 | -0.0035 | 0.0169 | 1.62 | -0.4 |
| CC(C)(C)OC(=O)CC[C@@]1(C(=O)N2CCCCC2)N=C(c2ccc(OCCCO)cc2)O[C@@H]1c1ccccc1N=[N+]=[N-] | 1.13 | 0.977 | 0.964 | -0.405 (inactive) | 1.19 | 1.3 | 0.32 | 1.1 | -0.139 | 0.899 | 1.03 | 0.0393 | 0.503 | 1.07 | 0.398 | 0.0434 | 0.0638 | 1.92 | 1.27 | 0.451 |
| CN(C)CCCC[C@@H]1NC(=O)[C@H]2C[C@@H](C(=O)NCCCCCCNC(=O)CS)[C@@H](c3ccc(O)cc3)N2C1=O | 1.74 | -0.172 | 0.314 | -0.296 (inactive) | -0.31 | -0.323 | 0.0264 | 1.27 | -0.17 | 0.947 | 1.3 | 0.344 | -0.603 | -0.445 | -0.107 | -0.221 | 0.194 | -0.541 | 2.53 | -0.945 |
| COC(=O)[C@@]1(Cc2ccc(F)cc2)[C@@H]2[C@@H](CC(=O)[C@H]2CC(=O)C(=O)N2CCCC2)CN1C(=O)c1ccccc1 | 1.16 | 0.942 | 0.807 | -0.98 (inactive) | 1.11 | 1.3 | -0.121 | 1.02 | -0.0822 | 0.85 | 1.43 | -2.01 | -0.412 | 2.17 | 1.01 | 0.135 | 0.338 | 2.34 | 0.739 | 1.03 |
| CCC[C@@H]1C[C@@]1(CCC)[C@@H](NC(=O)c1cccs1)c1ccc(Cl)cc1 | -0.67 | 0.119 | 1.09 | -1.15 (inactive) | -0.341 | -0.919 | -2.21 | -2.17 | -1.76 | 0.948 | -0.364 | -2.05 | -2.42 | 0.883 | 0.881 | 0.0529 | 0.29 | 1.39 | -0.506 | -0.0153 |
| COc1ccc([Si](C)(C)[C@H]2[C@H](CCn3cc(CCO)nn3)O[C@@]3(C(=O)N(Cc4cccc(N5C(=O)c6cccc7cccc5c67)c4)c4ccccc43)[C@@H]2C)cc1 | 1.23 | -0.0314 | -0.567 | -1.61 (inactive) | 1.27 | 0.719 | 0.268 | 0.81 | 0.848 | -0.427 | 1.1 | -5.14 | 0.464 | 0.35 | 0.241 | -0.136 | 0.131 | 1.01 | 1.46 | 1.07 |
| COC(=O)c1ccc(OC)c(/C=C\CC(CCc2ccccc2)OC(C)=O)c1 (stereo not given) | -0.388 | -0.493 | -0.101 | -0.101 (inactive) | -0.614 | -0.0629 | -0.309 | 0.21 | 0.239 | 1.53 | -0.498 | -1.1 | -0.274 | -0.42 | -0.134 | -0.152 | -0.214 | -0.192 | -0.343 | 0.516 |
